According to PubChem BioAssay (NCATS):
Records with an inconclusive call do not appear. A call without a number means that no potency is given here. The source made the active and inactive calls. Calls follow the shape of the dose curve; as a rule, active = well fitted curve in the direction sought with a large enough effect; inconclusive = small, poorly fitted or top-dose-only effect, or another doubt; inactive = no such curve, though single readings can be large; an effect the other way counts as inactive or inconclusive.

Columns and labels:
[1] = system: HeLa; assay: Primary qHTS to identify gynecologic anti-cancer compounds using libraries of approved drugs and bioactive compounds (AID 1345084); conditions: Gynecologic cancer cell panel viability, ATPlite luminescence, 48 h; series mostly up to 57.5 µM; also: nearly all actives have a fitted effect of over 55% in size
Method in brief: (§1)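 Cytotoxicity screen measuring ATP content by luciferase luminescence. Each compound is applied at five concentrations for 48 h at 37 C with 5% CO2.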

[2] = system: Hek293T; assay: as above; conditions: Gynecologic cancer cell panel viability, ATPlite luminescence, 48 h, control line for the selectivity index; series mostly up to 57.5 µM
Method in brief: as §1

[3] = system: JEG-3; assay: as above; conditions: Gynecologic cancer cell panel viability, ATPlite luminescence, 48 h; series mostly up to 57.5 µM
Method in brief: as §1

[4] = system: OV90; assay: as above; conditions: Gynecologic cancer cell panel viability, ATPlite luminescence, 48 h; series mostly up to 57.5 µM
Method in brief: as §1

[5] = system: PA-1; assay: as above; conditions: Gynecologic cancer cell panel viability, ATPlite luminescence, 48 h; series mostly up to 57.5 µM
Method in brief: as §1

[6] = system: SKOV3; assay: as above; conditions: Gynecologic cancer cell panel viability, ATPlite luminescence, 48 h; series mostly up to 57.5 µM
Method in brief: as §1

[7] = system: Tov-21-G; assay: as above; conditions: Gynecologic cancer cell panel viability, ATPlite luminescence, 48 h; series mostly up to 57.5 µM
Method in brief: as §1

[8] = system: Tov112D; assay: as above; conditions: Gynecologic cancer cell panel viability, ATPlite luminescence, 48 h; series mostly up to 57.5 µM
Method in brief: as §1

[9] = Drug repurposing screens with cells derived from glioblastoma tumor samples (AID 1345199); conditions: GBM patient neurospheres viability, ATP luminescence, 48 h; Potency: tumour line A unless noted; series mostly up to 45.9 µM; also: nearly all actives have a fitted effect of over 40% in size
Method in brief: (§2)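 Four patient lines of CD133+ GBM neurospheres were screened at several concentrations; hits were retested in those lines plus three slower-growing GBM lines, using 48-hour treatment and ATP-based viability.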

[10] = system: astro; assay: as above; conditions: viability, ATP luminescence, 48 h; series mostly up to 45.9 µM
Method in brief: as §2
Potency is read from the fitted curve at half-maximal effect.

In the case of `CC(O)CN1CCN(CC(=O)[O-])CCN(CC(=O)[O-])CCN(CC(=O)[O-])CC1.[Gd+3]` (configuration not stated), the Potency [1] is reported as “inactive”, the Potency [2] is reported as “inactive” and the Potency [3] is reported as “inactive”. The Potency [4] was “inactive”, the Potency [5] was “inactive” and the Potency [6] was “inactive”. The Potency [7] was “inactive”, the Potency [8] was “inactive” and the Potency [9] was “inactive”. The Potency [10] was “inactive”.

With `CC(Cc1ccc(O)cc1)NCC(O)c1cc(O)cc(O)c1` (configuration not stated) the Potency [1] was “inactive”, the Potency [2] was “inactive” and the Potency [3] was “inactive”. The Potency [5] was “inactive”, the Potency [6] was “inactive” and the Potency [7] was “inactive”. For the same molecule, the Potency [8] was “inactive”, the Potency [9] was “inactive” and the Potency [10] was “inactive”.

In the case of `CCCCC(CC)COC(=O)c1ccccc1C(=O)OCC(CC)CCCC` (configuration not stated), the Potency [1] is reported as “inactive”, the Potency [2] is reported as “inactive” and the Potency [3] is reported as “inactive”. For the same molecule, the Potency [5] was “inactive”, the Potency [7] was “inactive” and the Potency [8] was “inactive”. For the same molecule, the Potency [10] was “inactive”.

For `O=C(O)CCCOc1ccc(Cl)cc1Cl`, the Potency [1] was “inactive”, the Potency [2] was “inactive” and the Potency [3] was “inactive”. The Potency [4] was “inactive”, the Potency [5] was “inactive” and the Potency [7] was “inactive”. The Potency [8] was “inactive” and the Potency [9] was “inactive”.

With `CCCCCCCCc1ccc(O)cc1` the Potency [1] was “inactive”, the Potency [2] was “inactive” and the Potency [3] was “inactive”. The Potency [4] was “inactive”, the Potency [6] was “inactive” and the Potency [8] was “inactive”. For the same molecule, the Potency [9] was “inactive” and the Potency [10] was “inactive”.

With `CC(=O)[O][Hg][c]1ccccc1` the Potency [1] was 14.1 µM (active), the Potency [2] was 7.08 µM (active) and the Potency [3] was 5.01 µM (active). For the same molecule, the Potency [4] was 12.6 µM (active), the Potency [5] was 3.16 µM (active) and the Potency [6] was 3.55 µM (active). The Potency [7] was 2.51 µM (active), the Potency [8] was 5.01 µM (active) and the Potency [10] was 1.26 µM (active).

In the case of `O=[N+]([O-])/N=C1\NCCN1Cc1ccc(Cl)nc1`, the Potency [1] is reported as “inactive”, the Potency [2] is reported as “inactive” and the Potency [3] is reported as “inactive”. The Potency [4] was “inactive”, the Potency [5] was “inactive” and the Potency [6] was “inactive”. The Potency [7] was “inactive”, the Potency [8] was “inactive” and the Potency [10] was “inactive”.

For `ClC1=C(Cl)[C@]2(Cl)[C@@H]3[C@@H]4C[C@@H]([C@H]5O[C@@H]45)[C@@H]3[C@@]1(Cl)C2(Cl)Cl`, the Potency [1] was “inactive”, the Potency [2] was “inactive” and the Potency [3] was “inactive”. The Potency [5] was “inactive”, the Potency [7] was “inactive” and the Potency [8] was “inactive”. The Potency [10] was “inactive”.

In the case of `CC(N[C@H]1C[C@H]1c1ccccc1)c1ccc2c(c1)OCCO2` (some centres not stated), the Potency [1] is reported as “inactive”, the Potency [2] is reported as “inactive” and the Potency [3] is reported as “inactive”. The Potency [4] was “inactive”, the Potency [5] was “inactive” and the Potency [7] was “inactive”. For the same molecule, the Potency [8] was “inactive”.

In the case of `CCCCOC(=O)c1ccccc1C(=O)OCc1ccccc1`, the Potency [1] is reported as “inactive”, the Potency [2] is reported as “inactive” and the Potency [3] is reported as “inactive”. The Potency [5] was “inactive”, the Potency [7] was “inactive” and the Potency [8] was “inactive”. The Potency [9] was “inactive” and the Potency [10] was “inactive”.

In the case of `COC(C)(C)CCCC(C)C/C=C/C(C)=C/C(=O)OC(C)C` (configuration not stated), the Potency [1] is reported as “inactive”, the Potency [2] is reported as “inactive” and the Potency [3] is reported as “inactive”. The Potency [4] was “inactive”, the Potency [5] was “inactive” and the Potency [6] was “inactive”. For the same molecule, the Potency [7] was “inactive”, the Potency [8] was “inactive” and the Potency [10] was “inactive”.

For `OCCCBr`, the Potency [1] was “inactive”, the Potency [2] was “inactive” and the Potency [3] was “inactive”. For the same molecule, the Potency [4] was “inactive”, the Potency [7] was “inactive” and the Potency [8] was “inactive”. For the same molecule, the Potency [9] was “inactive” and the Potency [10] was “inactive”.

With `CCC(=O)O[C@@H]1C=C2CCC3C(CCC4(C)C3CC[C@@H]4OC(=O)CC)C2CC1` (some centres not stated) the Potency [1] was “inactive”, the Potency [2] was “inactive” and the Potency [3] was “inactive”. For the same molecule, the Potency [5] was “inactive”, the Potency [6] was “inactive” and the Potency [7] was “inactive”. For the same molecule, the Potency [8] was “inactive”.

With `O=[N+]([O-])c1c(Cl)c(Cl)cc(Cl)c1Cl` the Potency [1] was “inactive”, the Potency [2] was “inactive” and the Potency [3] was “inactive”. The Potency [4] was “inactive”, the Potency [5] was “inactive” and the Potency [7] was “inactive”. For the same molecule, the Potency [8] was “inactive”, the Potency [9] was “inactive” and the Potency [10] was “inactive”.

For `COCCOCCO`, the Potency [1] was “inactive”, the Potency [2] was “inactive” and the Potency [3] was “inactive”. The Potency [5] was “inactive”, the Potency [6] was “inactive” and the Potency [7] was “inactive”. The Potency [8] was “inactive” and the Potency [9] was “inactive”.

With `CC1(C)CC/C(=C/c2ccc(Cl)cc2)C1(O)Cn1cncn1` (configuration not stated) the Potency [1] was “inactive”, the Potency [2] was “inactive” and the Potency [3] was “inactive”. The Potency [5] was “inactive”, the Potency [6] was “inactive” and the Potency [7] was “inactive”. The Potency [8] was “inactive” and the Potency [10] was “inactive”.

In the case of `c1cc2ccc3cccc4ccc(c1)c2c34`, the Potency [1] is reported as “inactive”, the Potency [2] is reported as “inactive” and the Potency [3] is reported as “inactive”. The Potency [4] was “inactive”, the Potency [5] was “inactive” and the Potency [6] was “inactive”. For the same molecule, the Potency [7] was “inactive”, the Potency [9] was “inactive” and the Potency [10] was “inactive”.

With `CC(C)(C)C(O)C(Oc1ccc(Cl)cc1)n1cncn1` (configuration not stated) the Potency [1] was “inactive”, the Potency [2] was “inactive” and the Potency [3] was “inactive”. The Potency [5] was “inactive”, the Potency [6] was “inactive” and the Potency [7] was “inactive”. For the same molecule, the Potency [8] was “inactive” and the Potency [10] was “inactive”.

In the case of `Cc1[nH]nc2ccc(-c3cncc(OC[C@@H](N)Cc4c[nH]c5ccccc45)c3)cc12`, the Potency [1] is reported as 0.891 µM (active), the Potency [2] is reported as 0.631 µM (active) and the Potency [3] is reported as 2.82 µM (active). The Potency [4] was 5.62 µM (active), the Potency [5] was 0.794 µM (active) and the Potency [7] was 0.708 µM (active). For the same molecule, the Potency [8] was 1 µM (active).

In the case of `CC(C)(C)NC[C@H](O)c1ccc(O)cc1Cl`, the Potency [1] is reported as “inactive”, the Potency [2] is reported as “inactive” and the Potency [3] is reported as “inactive”. For the same molecule, the Potency [4] was “inactive”, the Potency [7] was “inactive” and the Potency [8] was “inactive”. For the same molecule, the Potency [9] was “inactive” and the Potency [10] was “inactive”.

In the case of `Fc1cc(Br)ccc1CBr`, the Potency [1] is reported as “inactive”, the Potency [2] is reported as “inactive” and the Potency [3] is reported as “inactive”. The Potency [4] was “inactive”, the Potency [5] was “inactive” and the Potency [7] was “inactive”. For the same molecule, the Potency [8] was “inactive”.

For `O=C(N[C@@H](COc1ccc2[nH]c(=O)[nH]c2c1)c1ccccc1)c1cccn(Cc2ccc(F)c(F)c2)c1=O`, the Potency [1] was “inactive”, the Potency [2] was “inactive” and the Potency [3] was “inactive”. For the same molecule, the Potency [4] was “inactive”, the Potency [5] was “inactive” and the Potency [7] was “inactive”. The Potency [8] was “inactive”.
